Measurements: PubChem BioAssay (NCI)
Compounds without any hit were thinned out: in the full panel of roughly 83,000, 20% have a hit.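 Interpretation: 100, growth as untreated; towards 0, rising growth inhibition; 0, no net growth; 0 to -100, cell death. Compounds scoring below 10 were considered active.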 Active and inactive are the calls of the source.

How the values were obtained:
Assay in all cases: NCI-60 one-dose screen, 48 h (100 = growth as untreated, 0 = no growth, -100 = all killed)
Settings in all cases: 10 µM unless noted
HCT-15 colon = tested on: HCT-15 colon
HT29 colon = tested on: HT29 colon
SNB-75 CNS = tested on: SNB-75 CNS
SNB-19 CNS = tested on: SNB-19 CNS
U251 CNS = tested on: U251 CNS
PC-3 prostate = tested on: PC-3 prostate
SK-MEL-5 melanoma = tested on: SK-MEL-5 melanoma
UACC-62 melanoma = tested on: UACC-62 melanoma
LOX IMVI melanoma = tested on: LOX IMVI melanoma
SK-MEL-28 melanoma = tested on: SK-MEL-28 melanoma

Measured: growth

Cc1cc2nc(-c3c(-c4ccc(F)cc4)nc4sccn34)[nH]c2cc1C
inactive: HCT-15 colon 93% | HT29 colon 96.3% | SNB-75 CNS 105% | SNB-19 CNS 96.1% | U251 CNS 95.4% | PC-3 prostate 90.5% | SK-MEL-5 melanoma 86.3% | UACC-62 melanoma 89% | LOX IMVI melanoma 88.8% | SK-MEL-28 melanoma 95.2%

O=C(OC[C@@H]1CO1)c1cccc2c(=O)c3ccccc3[nH]c12
active: HCT-15 colon -5.09% | HT29 colon -7.33% | SNB-75 CNS -88.2% | SNB-19 CNS -7.9% | U251 CNS -15.7% | PC-3 prostate -21.1% | SK-MEL-5 melanoma -90.9% | UACC-62 melanoma -89.2% | LOX IMVI melanoma -78.1% | SK-MEL-28 melanoma -62.6%

N#Cc1c(-c2ccccc2)nc2c(c(-c3ccccc3)nn2-c2ccccc2)c1-c1ccc(N2CCOCC2)cc1
inactive: HCT-15 colon 37.3% | HT29 colon 52.4% | SNB-75 CNS 86.9% | SNB-19 CNS 94.5% | U251 CNS 65.9% | PC-3 prostate 81.7% | SK-MEL-5 melanoma 98.8% | UACC-62 melanoma 106% | LOX IMVI melanoma 51.6% | SK-MEL-28 melanoma 107%

O=C1NC(=C(Cl)Cl)/C(=N/S(=O)(=O)N2CCCCC2)N1
active: HCT-15 colon -79% | HT29 colon -75.8% | U251 CNS -45.1% | LOX IMVI melanoma -56.6% | SK-MEL-28 melanoma -32.7%
inactive: SNB-75 CNS 93.5% | SNB-19 CNS 60.9% | PC-3 prostate 28.5% | SK-MEL-5 melanoma 82% | UACC-62 melanoma 46.6%

Clc1nccc2c(-c3csc(-c4c[nH]c5ccccc45)n3)c[nH]c12
inactive: HT29 colon 23.6% | SNB-75 CNS 41.4% | SNB-19 CNS 71.8% | U251 CNS 20.9% | PC-3 prostate 40.1% | SK-MEL-5 melanoma 55.8% | UACC-62 melanoma 43.9% | LOX IMVI melanoma 28.2% | SK-MEL-28 melanoma 23.9%
active: HCT-15 colon -39.6%

CCCCNC1=C(OCC)C(=O)c2ccccc2C1=O
inactive: HCT-15 colon 94.3% | HT29 colon 123% | SNB-75 CNS 96.1% | SNB-19 CNS 100% | U251 CNS 99.7% | PC-3 prostate 94.4% | SK-MEL-5 melanoma 91.9% | UACC-62 melanoma 97.5% | LOX IMVI melanoma 68.8% | SK-MEL-28 melanoma 114%

Cc1ncc(C(=O)Nc2ccc(CN3CCN(C)CC3)c(C(F)(F)F)c2)cc1C#Cc1cnc(N)c2cnccc12
active: HCT-15 colon 6.59% | HT29 colon -43.1% | SNB-75 CNS -90.6% | U251 CNS -20.7% | SK-MEL-5 melanoma -20.8% | UACC-62 melanoma -65.2% | LOX IMVI melanoma -90.1% | SK-MEL-28 melanoma -0.469%
inactive: SNB-19 CNS 23.1% | PC-3 prostate 41.7%

C[C@@H](CO)[C@@H]1CC[C@]2(C(=O)N3CCN(C)CC3)CC[C@]3(C)[C@H](CC[C@@H]4[C@@]5(C)CC[C@H](O)C(C)(C)[C@@H]5CC[C@]43C)[C@@H]12
inactive: HCT-15 colon 44.3% | HT29 colon 17.6% | SNB-75 CNS 91.4% | SNB-19 CNS 68.7% | U251 CNS 24.1% | PC-3 prostate 64.1% | SK-MEL-5 melanoma 82.9% | UACC-62 melanoma 78.3% | LOX IMVI melanoma 38.7% | SK-MEL-28 melanoma 106%

C[C@@H]1CC[C@@]2(OC1)O[C@H]1C[C@H]3[C@@H]4CC=C5C[C@@H](O[C@@H]6O[C@H](CO)[C@@H](O[C@@H]7O[C@@H](CO)[C@H](O)[C@H]7O)[C@H](O)[C@H]6O[C@@H]6O[C@@H](C)[C@H](O)[C@@H](O)[C@H]6O)CC[C@]5(C)[C@H]4CC[C@]3(C)[C@H]1[C@@H]2C
active: HCT-15 colon -84.8% | HT29 colon -61.2% | SNB-75 CNS -94.3% | SNB-19 CNS -81.7% | U251 CNS -97.7% | PC-3 prostate -90.2% | SK-MEL-5 melanoma -89.7% | UACC-62 melanoma -98% | LOX IMVI melanoma -96.7% | SK-MEL-28 melanoma -96.9%

Cc1ccc(S(=O)(=O)n2cc(C3C(Cl)C(=O)N3c3ccc(N4CCOCC4=O)cc3)c3ccccc32)cc1 (stereo not given)
inactive: HCT-15 colon 28% | HT29 colon 56.6% | SNB-75 CNS 31.1% | SNB-19 CNS 70.8% | U251 CNS 48.7% | PC-3 prostate 43.5% | SK-MEL-5 melanoma 43.8% | UACC-62 melanoma 51.3% | LOX IMVI melanoma 34.2% | SK-MEL-28 melanoma 69.3%

Brc1ccc(-c2cnc3nonc3n2)cc1
inactive: HCT-15 colon 54.8% | HT29 colon 70.2% | SNB-75 CNS 96% | SNB-19 CNS 88.2% | U251 CNS 92.5% | PC-3 prostate 57.1% | SK-MEL-5 melanoma 48.5% | UACC-62 melanoma 51.7% | LOX IMVI melanoma 38% | SK-MEL-28 melanoma 104%

CCCCN1C(=O)/C(=c2\sc3n(c2=O)NC2C(N=3)N(CC)C(=O)N2CC)c2ccccc21 (stereo not given)
inactive: HCT-15 colon 33.5% | HT29 colon 16% | SNB-75 CNS 11.2% | SNB-19 CNS 61.9% | U251 CNS 33.8% | PC-3 prostate 45.1% | SK-MEL-5 melanoma 55% | UACC-62 melanoma 37.4% | LOX IMVI melanoma 47.6% | SK-MEL-28 melanoma 65.6%

COc1cc2ncnc(Nc3ccc(F)c(Cl)c3)c2cc1OCC(=O)N1CCN(c2ccc(F)cc2)CC1
inactive: HCT-15 colon 92.7% | HT29 colon 86.7% | SNB-75 CNS 91.2% | SNB-19 CNS 83.6% | U251 CNS 107% | PC-3 prostate 94.6% | SK-MEL-5 melanoma 98.2% | UACC-62 melanoma 87.9% | LOX IMVI melanoma 93.3% | SK-MEL-28 melanoma 98.4%

CN1CCN(Cc2ccc(NC(=O)c3cncc(C#Cc4cncc5[nH]ncc45)c3)cc2C(F)(F)F)CC1
inactive: HCT-15 colon 10.6% | HT29 colon 11.1% | SNB-75 CNS 20% | SNB-19 CNS 45.5% | U251 CNS 25.1% | SK-MEL-5 melanoma 13.2%
active: PC-3 prostate 1.19% | UACC-62 melanoma -49.2% | LOX IMVI melanoma -90% | SK-MEL-28 melanoma -15.2%

Cc1[nH]c(/C=C/C(=O)c2ccc(C(F)(F)F)c(F)c2)c(C)c1C(=O)NCC(C)C
inactive: HCT-15 colon 93.8% | HT29 colon 102% | SNB-75 CNS 89.4% | SNB-19 CNS 92.2% | U251 CNS 100% | PC-3 prostate 103% | SK-MEL-5 melanoma 99.8% | UACC-62 melanoma 96.6% | LOX IMVI melanoma 90.5% | SK-MEL-28 melanoma 106%

Cc1ccc2nc(Cl)c(Cn3nnnc3SCc3ccccc3)cc2c1
inactive: HCT-15 colon 90.7% | HT29 colon 101% | SNB-75 CNS 93.4% | SNB-19 CNS 98.8% | U251 CNS 95.8% | PC-3 prostate 90.4% | SK-MEL-5 melanoma 93% | UACC-62 melanoma 83.7% | LOX IMVI melanoma 86.7% | SK-MEL-28 melanoma 107%

O=c1[nH]c(-c2ccc(Cl)cc2)cn1-c1ccc(-n2cc(-c3ccc(Cl)cc3)[nH]c2=O)cc1
inactive: HCT-15 colon 98.8% | HT29 colon 102% | SNB-75 CNS 98.1% | SNB-19 CNS 93.5% | U251 CNS 104% | PC-3 prostate 77.5% | SK-MEL-5 melanoma 101% | UACC-62 melanoma 87.5% | LOX IMVI melanoma 103% | SK-MEL-28 melanoma 101%

NC(=O)c1c(NC(=O)c2ccc(Cl)cc2)sc2c1CCC(=O)C2
inactive: HCT-15 colon 63.5% | HT29 colon 62.5% | SNB-75 CNS 45.4% | SNB-19 CNS 71.1% | U251 CNS 24% | PC-3 prostate 15.5% | SK-MEL-5 melanoma 99.1% | UACC-62 melanoma 61.9% | LOX IMVI melanoma 56.5% | SK-MEL-28 melanoma 99.2%

C#CCOc1ccc2ncnc(Nc3cccc(NC(=O)CCl)c3)c2c1
active: LOX IMVI melanoma -68.1%
inactive: HCT-15 colon 50.6% | HT29 colon 33.5% | SNB-75 CNS 68.9% | SNB-19 CNS 71.8% | U251 CNS 62.2% | PC-3 prostate 70% | SK-MEL-5 melanoma 68.3% | UACC-62 melanoma 60.6% | SK-MEL-28 melanoma 90.6%

Cn1cc(-c2nn3cc(-c4ccccc4)nc3s2)c2ccccc21
inactive: HCT-15 colon 44.7% | HT29 colon 44.5% | SNB-75 CNS 39.8% | SNB-19 CNS 73.4% | U251 CNS 77.9% | PC-3 prostate 75.9% | SK-MEL-5 melanoma 65.5% | UACC-62 melanoma 54% | LOX IMVI melanoma 79.4% | SK-MEL-28 melanoma 71.1%

COP(=O)(OC)c1nnn(-c2cccc([N+](=O)[O-])c2)c1C
inactive: HCT-15 colon 106% | HT29 colon 105% | SNB-75 CNS 93.6% | SNB-19 CNS 105% | U251 CNS 99.7% | PC-3 prostate 98.7% | SK-MEL-5 melanoma 100% | UACC-62 melanoma 99.2% | LOX IMVI melanoma 96% | SK-MEL-28 melanoma 113%

COc1ccccc1-n1c(-c2cc(O)ccc2C)cn2c3c(=O)[nH]c(=O)n(C)c3nc12
active: SNB-75 CNS -32%
inactive: HCT-15 colon 85.8% | HT29 colon 32% | SNB-19 CNS 82.1% | U251 CNS 83.8% | PC-3 prostate 67.1% | SK-MEL-5 melanoma 77.3% | UACC-62 melanoma 77.8% | LOX IMVI melanoma 38.9% | SK-MEL-28 melanoma 96.9%

COc1cccc(NC(=O)c2cccc(C3CCc4c(cc(OC)c(OC)c4OC)O3)c2)c1 (stereo not given)
inactive: HCT-15 colon 63.2% | HT29 colon 71.9% | SNB-75 CNS 85.6% | SNB-19 CNS 74.1% | U251 CNS 75.5% | PC-3 prostate 28.9% | SK-MEL-5 melanoma 36.4% | UACC-62 melanoma 40.6% | LOX IMVI melanoma 59.9% | SK-MEL-28 melanoma 81.5%

COC(=O)c1nc(-c2ccccc2)oc1S(=O)(=O)N1CCC(C(N)=O)CC1
inactive: HCT-15 colon 42.8% | HT29 colon 32.9% | SNB-75 CNS 93.2% | SNB-19 CNS 93.3% | U251 CNS 88.6% | PC-3 prostate 62.7% | SK-MEL-5 melanoma 81.6% | UACC-62 melanoma 79.6% | LOX IMVI melanoma 63.7% | SK-MEL-28 melanoma 63.4%

N#Cc1c(-c2ccccc2)cc(-c2ccccc2)n(CCCC(=O)NO)c1=O
inactive: HCT-15 colon 19.1% | HT29 colon 20.9% | SNB-19 CNS 43.5% | U251 CNS 26.8% | PC-3 prostate 35.5% | SK-MEL-28 melanoma 33.4%
active: SNB-75 CNS -23.6% | SK-MEL-5 melanoma -13.6% | UACC-62 melanoma 9.37% | LOX IMVI melanoma 8.85%

CC(C)(CO)N(CCO)CCO
inactive: HCT-15 colon 99.7% | HT29 colon 98.6% | SNB-75 CNS 102% | SNB-19 CNS 103% | U251 CNS 91.4% | PC-3 prostate 91.4% | SK-MEL-5 melanoma 97.1% | UACC-62 melanoma 101% | LOX IMVI melanoma 100% | SK-MEL-28 melanoma 103%

O=C(NCc1ccccc1O)c1cccc2ccccc12
inactive: HCT-15 colon 68.9% | HT29 colon 107% | SNB-75 CNS 66.5% | SNB-19 CNS 69.3% | U251 CNS 81.6% | PC-3 prostate 52.5% | SK-MEL-5 melanoma 60.1% | UACC-62 melanoma 37.9% | LOX IMVI melanoma 79.6% | SK-MEL-28 melanoma 71.5%
